Article PMC7862700, “An all-to-all approach to the identification of sequence-specific readers for epigenetic DNA modifications on cytosine”

How the values were obtained:
Assay in all cases: DAPPL (digital affinity profiling via proximity ligation, sequencing); 10 mM Tris-HCl pH 7.5, 50 mM NaCl, 1 mM DTT, 4% glycerol, room temperature, 30 min; GST-TFs on glutathione beads, 16-mer random dsDNA library, 0.1% formaldehyde crosslink after washing; high values mean tight binding
Settings in all cases: protein: recombinant; tags: N-terminal GST; dsDNA, one strand shown
ERF = target: T1, ERF (Homo sapiens, UniProt P50548 1-548)
T1 sequence: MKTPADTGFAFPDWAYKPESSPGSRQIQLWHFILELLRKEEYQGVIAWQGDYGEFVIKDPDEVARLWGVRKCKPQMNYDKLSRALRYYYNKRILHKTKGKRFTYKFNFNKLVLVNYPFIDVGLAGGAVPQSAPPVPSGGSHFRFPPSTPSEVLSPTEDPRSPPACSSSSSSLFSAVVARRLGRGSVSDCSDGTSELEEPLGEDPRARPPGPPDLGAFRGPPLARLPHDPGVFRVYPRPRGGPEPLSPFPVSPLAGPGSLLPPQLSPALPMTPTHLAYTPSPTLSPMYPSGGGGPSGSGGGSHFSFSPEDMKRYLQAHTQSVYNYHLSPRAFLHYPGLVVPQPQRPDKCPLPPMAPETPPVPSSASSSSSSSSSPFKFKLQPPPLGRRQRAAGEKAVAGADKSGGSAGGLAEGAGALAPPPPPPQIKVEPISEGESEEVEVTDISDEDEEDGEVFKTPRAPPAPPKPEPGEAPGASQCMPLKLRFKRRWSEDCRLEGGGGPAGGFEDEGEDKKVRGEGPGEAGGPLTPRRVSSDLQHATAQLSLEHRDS
How it was run: (§1)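 Human transcription factors carrying a GST fusion were produced in yeast, bound to glutathione beads, tagged with DNA barcodes and pooled together with a tag-only sample. Each pool was held with 200 nmole of a random double-stranded 16-mer DNA library in Tris/NaCl/DTT/glycerol buffer for 30 min at room temperature, then washed, crosslinked in 0.1% formaldehyde, proximity-ligated with BsaI/T4 ligase (1 h, 37 °C), PCR-amplified and sequenced on an Illumina NextSeq500. Binding signal is the read frequency of each hexamer for a given factor divided by its frequency in the tag-only sample.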

ETV3L = target: T2, ETV3L (Homo sapiens, UniProt Q6ZN32 1-361)
T2 sequence: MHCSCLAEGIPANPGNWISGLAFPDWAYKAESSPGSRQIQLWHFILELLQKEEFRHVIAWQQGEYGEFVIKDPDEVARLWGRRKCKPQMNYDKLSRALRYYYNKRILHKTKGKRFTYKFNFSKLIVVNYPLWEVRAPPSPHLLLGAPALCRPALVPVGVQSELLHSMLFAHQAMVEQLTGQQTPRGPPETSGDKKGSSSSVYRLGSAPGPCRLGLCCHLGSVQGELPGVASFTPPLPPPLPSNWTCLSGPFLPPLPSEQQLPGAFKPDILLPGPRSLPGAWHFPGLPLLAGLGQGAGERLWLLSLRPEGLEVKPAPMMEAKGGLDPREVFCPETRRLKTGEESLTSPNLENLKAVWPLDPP
How it was run: as §1

ETS2 = target: T3, ETS2 (Homo sapiens, UniProt P15036 1-469)
T3 sequence: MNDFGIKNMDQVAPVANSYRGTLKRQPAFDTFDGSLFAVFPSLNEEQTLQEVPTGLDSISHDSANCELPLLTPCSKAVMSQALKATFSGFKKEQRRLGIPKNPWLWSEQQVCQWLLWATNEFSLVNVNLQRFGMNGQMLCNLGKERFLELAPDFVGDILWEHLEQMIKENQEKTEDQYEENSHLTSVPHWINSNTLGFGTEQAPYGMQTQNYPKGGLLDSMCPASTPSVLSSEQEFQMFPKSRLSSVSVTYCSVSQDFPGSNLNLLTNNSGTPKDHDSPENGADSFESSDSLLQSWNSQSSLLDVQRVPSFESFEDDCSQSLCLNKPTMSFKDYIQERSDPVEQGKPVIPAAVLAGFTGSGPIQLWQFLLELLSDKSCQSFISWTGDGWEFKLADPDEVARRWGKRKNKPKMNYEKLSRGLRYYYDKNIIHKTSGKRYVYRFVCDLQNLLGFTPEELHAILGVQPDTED
How it was run: as §1

SPDEF = target: T4, SPDEF (Homo sapiens, UniProt O95238 1-335)
T4 sequence: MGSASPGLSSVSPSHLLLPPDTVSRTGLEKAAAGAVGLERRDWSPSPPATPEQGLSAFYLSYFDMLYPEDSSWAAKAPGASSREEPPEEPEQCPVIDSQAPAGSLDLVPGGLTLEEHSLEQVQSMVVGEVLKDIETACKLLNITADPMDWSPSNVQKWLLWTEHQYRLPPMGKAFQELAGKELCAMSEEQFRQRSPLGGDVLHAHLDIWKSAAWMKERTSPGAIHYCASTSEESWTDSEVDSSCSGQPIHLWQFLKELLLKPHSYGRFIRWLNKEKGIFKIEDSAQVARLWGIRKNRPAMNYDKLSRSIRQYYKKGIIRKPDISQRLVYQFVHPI
How it was run: as §1

ETV7 = target: T5, ETV7 (Homo sapiens, UniProt Q9Y603 1-341)
T5 sequence: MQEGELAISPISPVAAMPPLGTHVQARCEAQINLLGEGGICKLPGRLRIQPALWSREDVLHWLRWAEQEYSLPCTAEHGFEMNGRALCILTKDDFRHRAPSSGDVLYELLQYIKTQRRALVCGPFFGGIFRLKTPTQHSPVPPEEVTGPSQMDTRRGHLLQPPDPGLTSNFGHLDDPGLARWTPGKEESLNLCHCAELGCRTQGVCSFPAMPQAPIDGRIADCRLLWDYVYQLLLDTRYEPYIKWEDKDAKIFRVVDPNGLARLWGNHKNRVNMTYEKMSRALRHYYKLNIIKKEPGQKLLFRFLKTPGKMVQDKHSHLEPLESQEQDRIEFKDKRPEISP
How it was run: as §1

ELF5 = target: T6, ELF5 (Homo sapiens, UniProt Q9UKW6-2 1-255)
T6 sequence: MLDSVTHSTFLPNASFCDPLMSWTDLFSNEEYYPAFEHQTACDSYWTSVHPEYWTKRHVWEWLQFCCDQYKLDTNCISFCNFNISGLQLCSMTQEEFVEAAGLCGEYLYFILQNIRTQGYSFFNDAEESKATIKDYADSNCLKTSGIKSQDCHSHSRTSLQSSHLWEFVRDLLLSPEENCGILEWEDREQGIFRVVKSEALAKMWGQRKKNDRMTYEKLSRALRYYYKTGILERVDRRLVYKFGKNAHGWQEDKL
How it was run: as §1

ETV3 = target: T7, ETV3 (Homo sapiens, UniProt P41162-2 1-143)
T7 sequence: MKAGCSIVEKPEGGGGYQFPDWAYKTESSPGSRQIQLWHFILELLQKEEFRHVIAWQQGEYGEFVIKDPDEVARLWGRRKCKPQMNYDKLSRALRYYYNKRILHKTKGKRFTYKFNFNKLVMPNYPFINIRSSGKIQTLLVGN
How it was run: as §1

ETV6 = ETV6 (Homo sapiens, UniProt P41212 1-452)
Sequence of ETV6 (P41212 whole entry): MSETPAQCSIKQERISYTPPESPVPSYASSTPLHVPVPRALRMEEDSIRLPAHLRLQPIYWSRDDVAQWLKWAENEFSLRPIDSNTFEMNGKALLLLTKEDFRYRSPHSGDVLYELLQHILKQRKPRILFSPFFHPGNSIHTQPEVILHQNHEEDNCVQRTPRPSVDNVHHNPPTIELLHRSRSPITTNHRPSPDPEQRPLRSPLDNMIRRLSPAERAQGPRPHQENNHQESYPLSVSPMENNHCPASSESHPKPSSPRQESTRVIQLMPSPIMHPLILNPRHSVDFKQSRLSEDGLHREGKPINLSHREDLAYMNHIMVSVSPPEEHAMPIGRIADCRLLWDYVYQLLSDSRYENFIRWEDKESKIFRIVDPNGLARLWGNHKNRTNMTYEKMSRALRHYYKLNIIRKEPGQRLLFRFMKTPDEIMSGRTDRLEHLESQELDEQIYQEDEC
How it was run: as §1

Sequence	binding signal (ERF)	binding signal (ETV3L)	binding signal (ETS2)	binding signal (SPDEF)	binding signal (ETV7)	binding signal (ELF5)	binding signal (ETV3)	binding signal (ETV6)
ACGAAC	1.05 fold enrichment (6-mer frequency, TF over GST control)	1.07 fold enrichment (6-mer frequency, TF over GST control)	1.22 fold enrichment (6-mer frequency, TF over GST control)	1.13 fold enrichment (6-mer frequency, TF over GST control)	1.21 fold enrichment (6-mer frequency, TF over GST control)	1.09 fold enrichment (6-mer frequency, TF over GST control)	1.04 fold enrichment (6-mer frequency, TF over GST control)	1.1 fold enrichment (6-mer frequency, TF over GST control)
ATGCGG	1.12 fold enrichment (6-mer frequency, TF over GST control)	1.25 fold enrichment (6-mer frequency, TF over GST control)	1.32 fold enrichment (6-mer frequency, TF over GST control)	1.32 fold enrichment (6-mer frequency, TF over GST control)	1.25 fold enrichment (6-mer frequency, TF over GST control)	1.21 fold enrichment (6-mer frequency, TF over GST control)	1.45 fold enrichment (6-mer frequency, TF over GST control)	1.26 fold enrichment (6-mer frequency, TF over GST control)
TTGCAC	1.3 fold enrichment (6-mer frequency, TF over GST control)	1.38 fold enrichment (6-mer frequency, TF over GST control)	1.11 fold enrichment (6-mer frequency, TF over GST control)	1.22 fold enrichment (6-mer frequency, TF over GST control)	1.26 fold enrichment (6-mer frequency, TF over GST control)	1.22 fold enrichment (6-mer frequency, TF over GST control)	1.23 fold enrichment (6-mer frequency, TF over GST control)	1.26 fold enrichment (6-mer frequency, TF over GST control)
AGTGGC	1.27 fold enrichment (6-mer frequency, TF over GST control)	1.15 fold enrichment (6-mer frequency, TF over GST control)	1.22 fold enrichment (6-mer frequency, TF over GST control)	1.1 fold enrichment (6-mer frequency, TF over GST control)	1.11 fold enrichment (6-mer frequency, TF over GST control)	1.22 fold enrichment (6-mer frequency, TF over GST control)	1.27 fold enrichment (6-mer frequency, TF over GST control)	1.27 fold enrichment (6-mer frequency, TF over GST control)
TACGCC	1.36 fold enrichment (6-mer frequency, TF over GST control)	1.36 fold enrichment (6-mer frequency, TF over GST control)	1.29 fold enrichment (6-mer frequency, TF over GST control)	1.26 fold enrichment (6-mer frequency, TF over GST control)	1.19 fold enrichment (6-mer frequency, TF over GST control)	1.2 fold enrichment (6-mer frequency, TF over GST control)	1.27 fold enrichment (6-mer frequency, TF over GST control)	1.28 fold enrichment (6-mer frequency, TF over GST control)
TAGTGT	1.02 fold enrichment (6-mer frequency, TF over GST control)	1.04 fold enrichment (6-mer frequency, TF over GST control)	1.11 fold enrichment (6-mer frequency, TF over GST control)	1.18 fold enrichment (6-mer frequency, TF over GST control)	1.2 fold enrichment (6-mer frequency, TF over GST control)	1.14 fold enrichment (6-mer frequency, TF over GST control)	1.13 fold enrichment (6-mer frequency, TF over GST control)	1.02 fold enrichment (6-mer frequency, TF over GST control)
CACCTC	1.21 fold enrichment (6-mer frequency, TF over GST control)	1.18 fold enrichment (6-mer frequency, TF over GST control)	1.06 fold enrichment (6-mer frequency, TF over GST control)	1.17 fold enrichment (6-mer frequency, TF over GST control)	1.17 fold enrichment (6-mer frequency, TF over GST control)	1.09 fold enrichment (6-mer frequency, TF over GST control)	1.15 fold enrichment (6-mer frequency, TF over GST control)	1.14 fold enrichment (6-mer frequency, TF over GST control)
AGAAGC	1.11 fold enrichment (6-mer frequency, TF over GST control)	1.17 fold enrichment (6-mer frequency, TF over GST control)	1.09 fold enrichment (6-mer frequency, TF over GST control)	1.15 fold enrichment (6-mer frequency, TF over GST control)	1.23 fold enrichment (6-mer frequency, TF over GST control)	1.18 fold enrichment (6-mer frequency, TF over GST control)	1.23 fold enrichment (6-mer frequency, TF over GST control)	1.14 fold enrichment (6-mer frequency, TF over GST control)
TGCCAC	1.14 fold enrichment (6-mer frequency, TF over GST control)	1.28 fold enrichment (6-mer frequency, TF over GST control)	1.23 fold enrichment (6-mer frequency, TF over GST control)	1.15 fold enrichment (6-mer frequency, TF over GST control)	1.21 fold enrichment (6-mer frequency, TF over GST control)	1.16 fold enrichment (6-mer frequency, TF over GST control)	1.18 fold enrichment (6-mer frequency, TF over GST control)	1.24 fold enrichment (6-mer frequency, TF over GST control)
ATGGAC	1.13 fold enrichment (6-mer frequency, TF over GST control)	1.21 fold enrichment (6-mer frequency, TF over GST control)	1.24 fold enrichment (6-mer frequency, TF over GST control)	1.17 fold enrichment (6-mer frequency, TF over GST control)	1.02 fold enrichment (6-mer frequency, TF over GST control)	1.13 fold enrichment (6-mer frequency, TF over GST control)	1.2 fold enrichment (6-mer frequency, TF over GST control)	1.2 fold enrichment (6-mer frequency, TF over GST control)
CGTATC	1.15 fold enrichment (6-mer frequency, TF over GST control)	1.24 fold enrichment (6-mer frequency, TF over GST control)	1.11 fold enrichment (6-mer frequency, TF over GST control)	1.57 fold enrichment (6-mer frequency, TF over GST control)	1.1 fold enrichment (6-mer frequency, TF over GST control)	1.19 fold enrichment (6-mer frequency, TF over GST control)	1.28 fold enrichment (6-mer frequency, TF over GST control)	1.09 fold enrichment (6-mer frequency, TF over GST control)
GGGCTC	1.28 fold enrichment (6-mer frequency, TF over GST control)	1.32 fold enrichment (6-mer frequency, TF over GST control)	1.14 fold enrichment (6-mer frequency, TF over GST control)	1.09 fold enrichment (6-mer frequency, TF over GST control)	1.18 fold enrichment (6-mer frequency, TF over GST control)	1.12 fold enrichment (6-mer frequency, TF over GST control)	1.22 fold enrichment (6-mer frequency, TF over GST control)	1.19 fold enrichment (6-mer frequency, TF over GST control)
ATATTG	1.31 fold enrichment (6-mer frequency, TF over GST control)	1.41 fold enrichment (6-mer frequency, TF over GST control)	1.36 fold enrichment (6-mer frequency, TF over GST control)	1.43 fold enrichment (6-mer frequency, TF over GST control)	1.33 fold enrichment (6-mer frequency, TF over GST control)	1.34 fold enrichment (6-mer frequency, TF over GST control)	1.35 fold enrichment (6-mer frequency, TF over GST control)	1.42 fold enrichment (6-mer frequency, TF over GST control)
CACTGC	1.38 fold enrichment (6-mer frequency, TF over GST control)	1.59 fold enrichment (6-mer frequency, TF over GST control)	1.4 fold enrichment (6-mer frequency, TF over GST control)	1.42 fold enrichment (6-mer frequency, TF over GST control)	1.42 fold enrichment (6-mer frequency, TF over GST control)	1.23 fold enrichment (6-mer frequency, TF over GST control)	1.26 fold enrichment (6-mer frequency, TF over GST control)	1.41 fold enrichment (6-mer frequency, TF over GST control)
CATGCT	1.2 fold enrichment (6-mer frequency, TF over GST control)	1.35 fold enrichment (6-mer frequency, TF over GST control)	1.25 fold enrichment (6-mer frequency, TF over GST control)	1.2 fold enrichment (6-mer frequency, TF over GST control)	1.2 fold enrichment (6-mer frequency, TF over GST control)	1.19 fold enrichment (6-mer frequency, TF over GST control)	1.19 fold enrichment (6-mer frequency, TF over GST control)	1.28 fold enrichment (6-mer frequency, TF over GST control)
